Inconclusive results are not listed. A call without a number means that no potency is given here. A number with no mark means an inactive call. Calls of active or inactive are those of the source. The call rests on the fitted dose curve; in most records, active means well fitted cell-killing curve with a large enough effect in the repeat runs; inconclusive means weak or mixed curves, or effect the other way; inactive means flat fitted curve, though single readings scatter.

The nature of the test: qHTS assay to identify small molecule agonists of the estrogen receptor beta (ER-beta) signaling pathway - cell viability counter screen (AID 1259380). Further: nearly all actives have a fitted effect of over 30% in size. The following applies: ER-beta-bla HEK293T viability, CellTiter-Glo luminescence, 16 h; series mostly up to 92.4 µM. In short, it runs like this: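 Cells used were ER-beta-UAS-bla HEK293T in medium with 2% charcoal-stripped FBS. They were treated for 16 hr at 37C. Viability came from CellTiter-Glo luminescence.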
For the compound `N#CC(Br)(Br)C(N)=O`, the Potency entry was “inactive”.

Consider `C=CCC1(C(C)CC)C(=O)NC(=O)NC1=O` (configuration not stated), for which the Potency result was “inactive”.

In the case of `CCCC(C)C1(CC)C(=O)N=C(S)NC1=O` (configuration not stated), the Potency entry was “inactive”.

On to `CCOC(=O)NC(C)(C)Cc1ccc(Cl)cc1`, for which the Potency entry was “inactive”.

As for `C[C@@H](N)[C@@H](O)c1ccccc1`, the Potency entry was “inactive”.

As for `O=[N+]([O-])c1cccc(CCl)c1`, the Potency entry was “inactive”.

As for `CNC(=O)O/N=C(/CSC)C(C)(C)C`, the Potency entry was “inactive”.

Regarding `CC(C)(N)Cc1ccc(Cl)cc1`, the Potency entry is “inactive”.

Take `CCOP(=O)(CN(CCO)CCO)OCC`: the Potency entry was “inactive”.

For the compound `CCCCS(=O)(=O)Cl`, the Potency result is “inactive”.

As to `CC(C)C(C)(N)C#N` (configuration not stated), the Potency entry is “inactive”.

In the case of `CCOC(=O)CC(SP(=S)(OC)OC)C(=O)OCC` (configuration not stated), the Potency result was “inactive”.

For `Brc1c(Br)c(Br)c(Br)c(Br)c1Br`, the activity change, negative = cytotoxicity was -3.01% [at 8.39 µM].

Consider `ClCC1CO1` (configuration not stated), for which the Potency entry was “inactive”.

Turning to `COC(=O)[C@@H](N)CCCN/C(N)=N/[N+](=O)[O-]`, the Potency entry is “inactive”.

Consider `CC(Cl)(Cl)Cl`, for which the Potency result was “inactive”.

For the compound `N#CN=C1SCCN1Cc1ccc(Cl)nc1`, the Potency entry was “inactive”.

Turning to `CCN[C@H](C)Cc1cccc(C(F)(F)F)c1`, the Potency result is “inactive”.

For the compound `CCN[C@@H](C)Cc1cccc(C(F)(F)F)c1`, the Potency result was “inactive”.

For the compound `CCCN1CCC[C@@H]2Cc3nc(N)ncc3C[C@H]21`, the Potency result was “inactive”.

As for `CCOC(=O)C(SP(=S)(OC)OC)c1ccccc1` (configuration not stated), the Potency result was “inactive”.

For the compound `CCCCOC(C)=O`, the Potency result is “inactive”.

Take `Cc1cccc2sc3nncn3c12`: the Potency result was “inactive”.

For `NCC1(CC(=O)O)CCCCC1`, the Potency entry was “inactive”.

Take `CCN1CCCC1CNC(=O)C(O)(c1ccccc1)c1ccccc1` (configuration not stated): the Potency result was “inactive”.

Consider `COc1cc(CC(C)N)cc(OC)c1OC` (configuration not stated), for which the Potency entry is “inactive”.

For `CN1COCN(Cc2cnc(Cl)s2)/C1=N\[N+](=O)[O-]`, the Potency result was “inactive”.
